Experimental data published in the supplement of paper PMC10849652.
About 8,800 targets were measured; listed, in parts, are those with a hit and a random draw of the rest. About 0.5% of all pairs of compound and target were hits.

How the values were obtained:
Assay in all cases: log2 fold change, soluble protein after heating vs DMSO (PISA); higher = thermal stabilisation; K562 lysate, 10 uM; active = over 0.2 and 3.5 SD of the protein, either way, in both replicates (recomputed)
lapatinib = compound: CS(=O)(=O)CCNCc1ccc(-c2ccc3ncnc(Nc4ccc(OCc5cccc(F)c5)c(Cl)c4)c3c2)o1 [lapatinib]
Summary of the method: (§1)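 K562 pellets were dounce-homogenised in PBS pH 7.4 containing 1 mM MgCl2, and the crude extract, at 1 mg/mL protein, was exposed to 10 μM compound for 30 min. Aliquots were heated for 3 min across 48°C-58°C, pooled, brought to 0.5% NP-40 at 4°C and spun at 21,000xg for 90 min, with the supernatant taken as soluble protein. TMTpro 16plex LC-MS/MS with equalised channel sums quantified that protein. Values are log-two fold changes in thermal stability relative to solvent controls, taken from duplicates.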

pictilisib = compound: CS(=O)(=O)N1CCN(Cc2cc3nc(-c4cccc5[nH]ncc45)nc(N4CCOCC4)c3s2)CC1 [pictilisib]
Summary of the method: as §1

crizotinib = compound: C[C@@H](Oc1cc(-c2cnn(C3CCNCC3)c2)cnc1N)c1c(Cl)ccc(F)c1Cl [crizotinib]
Summary of the method: as §1

[1] = compound: C[C@H](C1=CC=C(C=C1)C(=O)NC2=C3C=CNC3=NC=C2)N
Summary of the method: as §1

duvelisib = compound: C[C@H](Nc1ncnc2nc[nH]c12)c1cc2cccc(Cl)c2c(=O)n1-c1ccccc1 [duvelisib]
Summary of the method: as §1

gandotinib = compound: Cc1cc(Nc2cc(CN3CCOCC3)c3nc(C)c(Cc4ccc(Cl)cc4F)n3n2)n[nH]1 [gandotinib]
Summary of the method: as §1

tozasertib = compound: Cc1cc(Nc2cc(N3CCN(C)CC3)nc(Sc3ccc(NC(=O)C4CC4)cc3)n2)n[nH]1 [tozasertib]
Summary of the method: as §1

doramapimod = compound: Cc1ccc(-n2nc(C(C)(C)C)cc2NC(=O)Nc2ccc(OCCN3CCOCC3)c3ccccc23)cc1 [doramapimod]
Summary of the method: as §1

bafetinib = compound: Cc1ccc(NC(=O)c2ccc(CN3CC[C@H](N(C)C)C3)c(C(F)(F)F)c2)cc1Nc1nccc(-c2cncnc2)n1 [bafetinib]
Summary of the method: as §1

[2] = compound: Cc1cccc(CC(=O)N2CCc3c2ccc(-c2cn(C)c4ncnc(N)c24)c3F)n1
Summary of the method: as §1

nilotinib = compound: Cc1cn(-c2cc(NC(=O)c3ccc(C)c(Nc4nccc(-c5cccnc5)n4)c3)cc(C(F)(F)F)c2)cn1 [nilotinib]
Summary of the method: as §1

[3] = compound: Cc1nc(Nc2n[nH]c3c2CN(C(=O)N[C@H](CN(C)C)c2ccccc2)C3(C)C)c2sccc2n1
Summary of the method: as §1

dasatinib = compound: Cc1nc(Nc2ncc(C(=O)Nc3c(C)cccc3Cl)s2)cc(N2CCN(CCO)CC2)n1 [dasatinib]
Summary of the method: as §1

[4] = compound: Cc1ncc(-c2ccnc(Nc3ccc(S(C)(=O)=O)cc3)n2)n1C(C)C
Summary of the method: as §1

[5] = compound: Cn1cc(-c2ccc3c(c2)CCN3C(=O)Cc2cccc(C(F)(F)F)c2)c2c(N)ncnc21
Summary of the method: as §1

quisinostat = compound: Cn1cc(CNCC2CCN(c3ncc(C(=O)NO)cn3)CC2)c2ccccc21 [quisinostat]
Summary of the method: as §1

tipifarnib = compound: Cn1cncc1[C@@](N)(c1ccc(Cl)cc1)c1ccc2c(c1)c(-c1cccc(Cl)c1)cc(=O)n2C [tipifarnib]
Summary of the method: as §1

[6] = compound: NC(=O)Nc1cc(-c2cccc(F)c2)sc1C(=O)N[C@H]1CCCNC1
Summary of the method: as §1

[7] = compound: NC(=O)c1cnc(N[C@@H]2CCCC[C@@H]2N)nc1Nc1cccc(-n2nccn2)c1
Summary of the method: as §1

[8] = compound: NC1(c2ccc(-c3nc4ccn5c(=O)[nH]nc5c4cc3-c3ccccc3)cc2)CCC1
Summary of the method: as §1

Measured: log2 fold change

CCNB1 (UniProt P14635)
active: [4] 0.369
inactive: lapatinib -0.029 | pictilisib -0.01 | crizotinib -0.024 | [1] -0.019 | duvelisib 0.033 | gandotinib -0.078 | tozasertib 0.005 | doramapimod 0.03 | bafetinib -0.004 | [2] 0.091 | nilotinib -0.04 | [3] 0.037 | dasatinib -0.016 | [5] -0.021 | quisinostat 0.035 | tipifarnib -0.005 | [6] 0.005 | [7] 0.165 | [8] 0.006

CBR1 (UniProt P16152)
Sequence of UniProt P16152 (P16152 whole entry, looked up): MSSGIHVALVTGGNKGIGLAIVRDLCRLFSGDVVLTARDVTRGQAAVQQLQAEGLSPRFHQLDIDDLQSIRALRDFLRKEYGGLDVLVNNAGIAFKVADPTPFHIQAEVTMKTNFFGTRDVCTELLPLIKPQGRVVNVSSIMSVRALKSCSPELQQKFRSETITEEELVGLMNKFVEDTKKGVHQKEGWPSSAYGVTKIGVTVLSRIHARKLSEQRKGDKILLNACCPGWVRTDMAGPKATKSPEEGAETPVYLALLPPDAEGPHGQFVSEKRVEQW
inactive: lapatinib 0.023 | pictilisib -0.027 | crizotinib 0.043 | [1] -0.082 | duvelisib -0.037 | gandotinib 0.001 | tozasertib 0.003 | doramapimod -0.044 | bafetinib 0.034 | [2] 0.032 | nilotinib 0.046 | [3] 0.046 | dasatinib 0.1 | [4] 0.076 | [5] -0.02 | quisinostat 0.113 | tipifarnib -0.001 | [6] -0.021 | [7] -0.02 | [8] 0.016

CBX1 (UniProt P83916)
Sequence of UniProt P83916 (P83916 whole entry, looked up): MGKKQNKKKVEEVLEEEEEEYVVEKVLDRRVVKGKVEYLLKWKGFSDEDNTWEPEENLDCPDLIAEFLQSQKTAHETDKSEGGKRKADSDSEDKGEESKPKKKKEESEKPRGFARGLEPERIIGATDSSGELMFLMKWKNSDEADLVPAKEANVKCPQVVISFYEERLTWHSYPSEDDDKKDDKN
active: [1] 0.279
inactive: lapatinib 0.052 | pictilisib -0.006 | crizotinib 0.023 | duvelisib 0.03 | gandotinib -0.143 | tozasertib -0.05 | doramapimod -0.034 | bafetinib 0.025 | [2] -0.138 | nilotinib 0.006 | [3] -0.003 | dasatinib 0.017 | [4] 0 | [5] -0.027 | quisinostat -0.004 | tipifarnib -0.008 | [6] -0.004 | [7] 0.062 | [8] 0.012

CAMK1 (UniProt Q14012)
Sequence of UniProt Q14012 (Q14012 whole entry, looked up): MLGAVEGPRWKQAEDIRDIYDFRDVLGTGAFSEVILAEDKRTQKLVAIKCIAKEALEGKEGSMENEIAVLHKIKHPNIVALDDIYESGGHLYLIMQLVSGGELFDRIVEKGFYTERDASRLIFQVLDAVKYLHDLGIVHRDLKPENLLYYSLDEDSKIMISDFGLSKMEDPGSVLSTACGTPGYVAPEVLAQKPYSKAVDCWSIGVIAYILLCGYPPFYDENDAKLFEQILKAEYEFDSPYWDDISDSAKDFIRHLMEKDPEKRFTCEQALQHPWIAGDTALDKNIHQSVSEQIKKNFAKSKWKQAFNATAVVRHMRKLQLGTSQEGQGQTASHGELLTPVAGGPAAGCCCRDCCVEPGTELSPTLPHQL
inactive: lapatinib -0.037 | pictilisib -0.058 | crizotinib -0.078 | [1] -0.145 | duvelisib -0.042 | gandotinib 0.187 | tozasertib 0.05 | doramapimod -0.006 | bafetinib -0.047 | nilotinib -0.086 | [3] 0.04 | dasatinib 0.021 | [4] 0.064 | [5] 0.008 | quisinostat -0.12 | tipifarnib -0.071 | [6] 0.194 | [7] 0.018 | [8] -0.023
active: [2] 0.314

BCKDHB (UniProt P21953)
Sequence of UniProt P21953 (P21953 whole entry, looked up): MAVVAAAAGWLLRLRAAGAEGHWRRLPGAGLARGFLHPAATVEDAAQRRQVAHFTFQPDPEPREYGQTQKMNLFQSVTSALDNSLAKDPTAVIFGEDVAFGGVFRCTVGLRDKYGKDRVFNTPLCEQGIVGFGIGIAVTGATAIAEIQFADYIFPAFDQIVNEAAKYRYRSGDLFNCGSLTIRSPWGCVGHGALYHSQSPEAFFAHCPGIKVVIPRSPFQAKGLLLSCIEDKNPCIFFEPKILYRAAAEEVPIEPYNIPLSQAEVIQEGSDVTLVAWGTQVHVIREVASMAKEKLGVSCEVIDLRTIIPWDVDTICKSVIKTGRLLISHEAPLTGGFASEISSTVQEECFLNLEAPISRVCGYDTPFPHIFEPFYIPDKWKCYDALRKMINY
inactive: lapatinib 0.005 | pictilisib -0.043 | crizotinib -0.055 | [1] 0.083 | duvelisib 0.026 | gandotinib 0.015 | tozasertib 0.09 | doramapimod 0.064 | bafetinib -0.052 | [2] -0.017 | nilotinib 0.068 | [3] 0.007 | dasatinib 0.062 | [4] 0.084 | [5] 0.039 | quisinostat 0.031 | tipifarnib -0.069 | [6] -0.005 | [7] 0.007 | [8] -0.039

C18orf25 (UniProt Q96B23)
Sequence of UniProt Q96B23 (Q96B23 whole entry, looked up): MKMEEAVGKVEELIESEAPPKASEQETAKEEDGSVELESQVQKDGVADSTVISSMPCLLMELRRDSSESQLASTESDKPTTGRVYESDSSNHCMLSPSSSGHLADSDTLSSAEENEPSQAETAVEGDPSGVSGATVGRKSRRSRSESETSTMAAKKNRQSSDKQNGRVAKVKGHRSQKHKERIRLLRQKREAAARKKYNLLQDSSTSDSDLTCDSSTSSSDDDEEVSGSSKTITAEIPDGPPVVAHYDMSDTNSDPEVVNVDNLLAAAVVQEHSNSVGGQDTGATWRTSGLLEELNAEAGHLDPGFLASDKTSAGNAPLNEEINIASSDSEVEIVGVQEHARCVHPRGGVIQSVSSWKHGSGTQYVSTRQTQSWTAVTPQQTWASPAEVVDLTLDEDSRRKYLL
inactive: lapatinib 0.017 | pictilisib -0.003 | crizotinib -0.049 | [1] 0.022 | duvelisib -0.046 | gandotinib 0.019 | tozasertib -0.029 | doramapimod 0.019 | bafetinib -0.023 | [2] -0.098 | nilotinib 0.139 | [3] -0.014 | dasatinib -0.022 | [4] -0.018 | [5] 0.082 | quisinostat -0.007 | tipifarnib 0.003 | [6] 0 | [7] 0.011 | [8] -0.008

BMS1 (UniProt Q14692)
Sequence of UniProt Q14692 (Q14692 whole entry, looked up): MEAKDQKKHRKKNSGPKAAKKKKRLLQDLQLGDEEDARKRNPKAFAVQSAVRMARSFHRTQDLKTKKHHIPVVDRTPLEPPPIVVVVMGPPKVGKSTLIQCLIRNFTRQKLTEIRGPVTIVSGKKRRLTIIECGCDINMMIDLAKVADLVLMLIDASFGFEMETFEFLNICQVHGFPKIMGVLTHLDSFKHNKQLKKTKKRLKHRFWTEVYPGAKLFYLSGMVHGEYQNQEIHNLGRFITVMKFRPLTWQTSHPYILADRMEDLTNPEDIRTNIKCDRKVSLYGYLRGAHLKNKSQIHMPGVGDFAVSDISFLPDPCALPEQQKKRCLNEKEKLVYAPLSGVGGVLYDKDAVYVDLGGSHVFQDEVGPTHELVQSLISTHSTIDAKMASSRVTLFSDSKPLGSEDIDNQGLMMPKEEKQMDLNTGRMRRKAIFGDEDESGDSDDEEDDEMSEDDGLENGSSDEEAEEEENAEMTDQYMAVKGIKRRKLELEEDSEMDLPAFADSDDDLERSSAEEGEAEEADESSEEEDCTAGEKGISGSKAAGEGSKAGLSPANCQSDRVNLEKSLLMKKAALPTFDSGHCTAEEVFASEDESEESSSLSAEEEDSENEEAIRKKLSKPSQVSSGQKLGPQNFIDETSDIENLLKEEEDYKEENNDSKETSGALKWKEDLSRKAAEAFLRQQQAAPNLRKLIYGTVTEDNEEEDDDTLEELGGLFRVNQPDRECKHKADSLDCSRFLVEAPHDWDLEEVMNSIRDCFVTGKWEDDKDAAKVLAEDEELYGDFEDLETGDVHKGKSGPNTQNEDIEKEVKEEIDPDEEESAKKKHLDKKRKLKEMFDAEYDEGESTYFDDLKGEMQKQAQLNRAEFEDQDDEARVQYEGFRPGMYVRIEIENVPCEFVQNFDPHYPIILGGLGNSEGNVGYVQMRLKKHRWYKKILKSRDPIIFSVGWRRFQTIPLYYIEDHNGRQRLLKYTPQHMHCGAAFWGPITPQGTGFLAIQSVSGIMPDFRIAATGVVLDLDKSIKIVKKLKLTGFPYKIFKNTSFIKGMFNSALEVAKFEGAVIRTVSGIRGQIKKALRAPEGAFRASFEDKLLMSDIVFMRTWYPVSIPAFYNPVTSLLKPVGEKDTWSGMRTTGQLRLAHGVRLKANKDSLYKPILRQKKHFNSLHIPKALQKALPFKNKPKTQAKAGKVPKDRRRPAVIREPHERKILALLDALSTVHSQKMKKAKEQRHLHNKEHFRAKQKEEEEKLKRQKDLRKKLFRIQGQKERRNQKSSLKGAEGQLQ
inactive: lapatinib -0.029 | pictilisib -0.052 | crizotinib -0.058 | [1] -0.018 | duvelisib -0.036 | gandotinib 0.043 | tozasertib 0.018 | doramapimod 0.047 | bafetinib -0.032 | [2] 0.045 | nilotinib 0.024 | [3] 0.024 | dasatinib -0.02 | [4] -0.045 | [5] -0.01 | quisinostat -0.097 | tipifarnib 0 | [6] 0.006 | [7] 0.015 | [8] -0.019

BNIP1 (UniProt Q12981)
Sequence of UniProt Q12981 (Q12981 whole entry, looked up): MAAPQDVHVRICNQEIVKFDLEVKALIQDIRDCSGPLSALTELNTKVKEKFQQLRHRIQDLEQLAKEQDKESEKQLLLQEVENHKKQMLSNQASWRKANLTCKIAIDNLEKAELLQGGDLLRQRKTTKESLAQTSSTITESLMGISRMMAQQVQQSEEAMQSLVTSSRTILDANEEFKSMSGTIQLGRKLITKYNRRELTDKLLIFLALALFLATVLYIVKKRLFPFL
inactive: lapatinib -0.007 | pictilisib 0.018 | crizotinib -0.062 | [1] 0.273 | duvelisib -0.059 | gandotinib -0.15 | tozasertib 0.017 | doramapimod 0.071 | bafetinib -0.019 | [2] -0.17 | nilotinib -0.004 | [3] -0.037 | dasatinib -0.005 | [4] -0.028 | [5] -0.045 | quisinostat -0.014 | tipifarnib -0.046 | [6] -0.034 | [7] -0.033 | [8] 0.057

C3 (UniProt P01024)
inactive: lapatinib 0.011 | pictilisib -0.01 | crizotinib 0.042 | [1] -0.095 | duvelisib -0.073 | gandotinib 0.044 | tozasertib 0.068 | doramapimod -0.006 | bafetinib 0.019 | [2] 0.019 | nilotinib 0.001 | [3] 0.027 | dasatinib 0.069 | [4] -0.006 | [5] -0.022 | quisinostat -0.085 | tipifarnib 0.027 | [6] -0.025 | [7] -0.066 | [8] 0.012

C19orf54 (UniProt Q5BKX5)
Sequence of UniProt Q5BKX5 (Q5BKX5 whole entry, looked up): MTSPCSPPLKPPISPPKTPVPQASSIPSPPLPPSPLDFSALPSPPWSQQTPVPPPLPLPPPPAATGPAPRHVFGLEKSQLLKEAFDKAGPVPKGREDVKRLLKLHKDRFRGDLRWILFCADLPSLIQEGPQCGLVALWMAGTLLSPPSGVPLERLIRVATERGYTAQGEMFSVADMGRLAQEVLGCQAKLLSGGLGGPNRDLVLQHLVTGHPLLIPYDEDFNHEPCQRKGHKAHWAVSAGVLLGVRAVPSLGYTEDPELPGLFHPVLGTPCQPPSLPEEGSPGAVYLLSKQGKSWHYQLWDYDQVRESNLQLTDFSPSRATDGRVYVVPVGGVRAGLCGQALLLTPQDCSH
inactive: lapatinib -0.003 | pictilisib -0.089 | crizotinib -0.019 | [1] -0.011 | duvelisib -0.076 | gandotinib -0.046 | tozasertib -0.008 | doramapimod -0.036 | bafetinib -0.01 | [2] 0.027 | nilotinib 0.012 | [3] -0.006 | dasatinib -0.037 | [4] -0.016 | [5] 0.006 | quisinostat 0.006 | tipifarnib -0.007 | [6] 0.098 | [7] 0.016 | [8] 0.003

BAG4 (UniProt O95429)
Sequence of UniProt O95429 (O95429 whole entry, looked up): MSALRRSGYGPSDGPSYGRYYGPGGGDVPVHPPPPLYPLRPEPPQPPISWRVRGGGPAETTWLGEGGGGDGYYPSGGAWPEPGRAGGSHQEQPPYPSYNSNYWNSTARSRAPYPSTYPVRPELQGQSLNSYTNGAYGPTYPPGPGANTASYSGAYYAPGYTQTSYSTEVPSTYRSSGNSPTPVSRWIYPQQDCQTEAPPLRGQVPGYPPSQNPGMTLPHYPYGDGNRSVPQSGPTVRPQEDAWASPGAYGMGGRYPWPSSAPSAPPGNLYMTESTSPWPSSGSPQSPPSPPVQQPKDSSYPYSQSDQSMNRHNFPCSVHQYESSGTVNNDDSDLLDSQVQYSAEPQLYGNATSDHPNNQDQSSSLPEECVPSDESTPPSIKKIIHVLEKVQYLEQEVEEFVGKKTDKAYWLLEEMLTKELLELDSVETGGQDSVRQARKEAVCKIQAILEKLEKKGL
inactive: lapatinib 0.013 | pictilisib -0.174 | crizotinib 0.06 | [1] -0.056 | duvelisib 0.043 | gandotinib 0.102 | tozasertib 0.011 | doramapimod -0.043 | bafetinib -0.002 | [2] 0.004 | nilotinib -0.154 | [3] -0.039 | dasatinib 0.027 | [4] 0.014 | [5] 0.015 | quisinostat 0.019 | tipifarnib -0.011 | [6] 0.01 | [7] 0.018 | [8] 0.038

CHAC2 (UniProt Q8WUX2)
Sequence of UniProt Q8WUX2 (Q8WUX2 whole entry, looked up): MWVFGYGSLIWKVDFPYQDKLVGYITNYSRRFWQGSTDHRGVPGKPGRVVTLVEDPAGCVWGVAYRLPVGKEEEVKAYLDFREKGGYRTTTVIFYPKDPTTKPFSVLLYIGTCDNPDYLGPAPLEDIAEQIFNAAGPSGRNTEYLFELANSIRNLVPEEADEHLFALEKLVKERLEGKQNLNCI
active: [1] 0.57
inactive: lapatinib 0.038 | pictilisib -0.011 | crizotinib 0.003 | duvelisib 0.038 | gandotinib -0.161 | tozasertib 0.015 | doramapimod -0.01 | bafetinib -0.018 | [2] -0.198 | nilotinib 0.004 | [3] 0.043 | dasatinib -0.022 | [4] -0.024 | [5] 0.036 | quisinostat -0.066 | tipifarnib 0.041 | [6] 0.019 | [7] 0.017 | [8] -0.027

C9orf72 (UniProt Q96LT7)
Sequence of UniProt Q96LT7 (Q96LT7 whole entry, looked up): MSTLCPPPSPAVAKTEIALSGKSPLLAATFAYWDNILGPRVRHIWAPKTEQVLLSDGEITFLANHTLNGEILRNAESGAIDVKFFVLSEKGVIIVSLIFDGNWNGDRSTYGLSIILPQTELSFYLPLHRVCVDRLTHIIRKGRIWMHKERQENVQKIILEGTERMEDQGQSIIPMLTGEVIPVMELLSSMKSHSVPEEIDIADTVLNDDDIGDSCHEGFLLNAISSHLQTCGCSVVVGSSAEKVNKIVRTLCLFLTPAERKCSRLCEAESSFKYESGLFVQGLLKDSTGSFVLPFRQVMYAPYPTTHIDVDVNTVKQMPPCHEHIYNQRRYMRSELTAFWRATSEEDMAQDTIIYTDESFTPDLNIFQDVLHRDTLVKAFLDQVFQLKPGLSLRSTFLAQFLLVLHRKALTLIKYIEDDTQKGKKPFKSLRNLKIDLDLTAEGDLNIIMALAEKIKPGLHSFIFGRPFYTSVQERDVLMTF
inactive: lapatinib 0.061 | pictilisib -0.112 | crizotinib 0.082 | [1] -0.075 | duvelisib -0.072 | gandotinib 0.035 | tozasertib -0.196 | doramapimod 0.03 | bafetinib -0.043 | [2] -0.009 | nilotinib 0.017 | [3] -0.063 | dasatinib -0.025 | [4] 0.073 | [5] 0.001 | quisinostat -0.034 | tipifarnib -0.065 | [6] -0.03 | [7] 0.015 | [8] -0.014

C2CD5 isoform 3 (UniProt Q86YS7)
inactive: lapatinib -0.031 | pictilisib -0.029 | crizotinib -0.028 | duvelisib -0.009 | gandotinib 0.125 | tozasertib -0.038 | doramapimod 0.035 | bafetinib -0.056 | nilotinib -0.036 | [3] 0.074 | dasatinib -0.053 | [4] 0.046 | [5] 0.01 | quisinostat 0.013 | tipifarnib -0.053 | [6] 0.024 | [7] 0.01 | [8] -0.044
active: [1] -0.26 | [2] 0.28

CARHSP1 (UniProt Q9Y2V2)
Sequence of UniProt Q9Y2V2 (Q9Y2V2 whole entry, looked up): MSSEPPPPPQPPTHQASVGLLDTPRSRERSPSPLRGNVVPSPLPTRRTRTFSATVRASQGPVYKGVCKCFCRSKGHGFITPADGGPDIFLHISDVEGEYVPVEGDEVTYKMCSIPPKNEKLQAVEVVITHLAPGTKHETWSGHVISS
inactive: lapatinib -0.014 | pictilisib -0.08 | crizotinib 0.011 | [1] -0.053 | duvelisib 0.003 | gandotinib 0.047 | tozasertib 0.003 | doramapimod -0.012 | bafetinib -0.033 | [2] 0.019 | nilotinib 0.037 | [3] -0.037 | dasatinib 0.017 | [4] -0.004 | [5] -0.04 | quisinostat -0.006 | tipifarnib 0.035 | [6] -0.034 | [7] -0.026 | [8] -0.001

BOLA2 (UniProt Q9H3K6)
Sequence of UniProt Q9H3K6 (Q9H3K6 whole entry, looked up): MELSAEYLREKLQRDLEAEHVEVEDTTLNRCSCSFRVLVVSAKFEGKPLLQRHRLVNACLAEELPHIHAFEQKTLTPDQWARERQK
active: [1] 0.46
inactive: lapatinib -0.038 | pictilisib -0.035 | crizotinib 0.02 | duvelisib 0.03 | gandotinib -0.088 | tozasertib 0.069 | doramapimod 0.033 | bafetinib 0.094 | [2] -0.064 | nilotinib 0.039 | [3] -0.036 | dasatinib -0.002 | [4] -0.021 | [5] 0.009 | quisinostat 0.063 | tipifarnib 0.01 | [6] -0.042 | [7] -0.013 | [8] 0.096
